The sample as a whole holds a higher share of hits than the screen did.
Bead autofluor: flagged as autofluorescent in microsphere protease counterscreen | compound autofluorescence counterscreen, microsphere flow cytometry; hits give high values | fluorescence intensity (no concentration beside the values) | 360,000 compounds, 3.1% hits; in the data active = fluorescence intensity above about 16000; inconclusive = no clear call, values can overlap the other calls
BoNT-F LC inh: blocks Botulinum neurotoxin F light chain protease; 360,000 compounds, 0.22% hits; Multiplex microsphere protease cleavage assay, flow cytometry; inhibition, % at 10 µM; in the data active = inhibition above about 35%, passing the limit was not always enough; inconclusive = no clear call, values can overlap the other calls; note: plate controls were buffer without enzyme for full effect and enzyme alone for no effect
Anthrax LF prot: inhibitors of Bacillus anthracis lethal factor protease; 360,000 compounds, 0.12% hits; inhibition, % at 10 µM; multiplex microsphere protease cleavage assay, LF; P15917; note: plate controls were buffer without enzyme for full effect and enzyme alone for no effect
BoNT A protease: BoNT A light chain protease inhibition; multiplex microsphere protease substrate cleavage, flow cytometry; inhibition, % at 10 µM; 360,000 compounds, 0.17% hits; AID 588499; note: plate controls were buffer without enzyme for full effect and enzyme alone for no effect
TcdB GH inh: TcdB glycohydrolase inhibition | AID 652162 | P18177 | inhibition, % at 9.99 µM | TcdB glycohydrolase enzymatic assay, plate reader | 350,000 compounds, 0.24% hits; in the data active = inhibition above about 10%
Starred values were filed as active, the others as inactive; ? = inconclusive; . = no result shown. Cut-off read from the data, not from the text of the source, unless noted: active = inhibition above about 30%; inconclusive = no clear call, values can overlap the other calls; inactive = below that.

SMILES | Bead autofluor | BoNT-F LC inh | Anthrax LF prot | BoNT A protease | TcdB GH inh
CC(=O)Nc1ccc(C(=O)CSc2nc3ccccc3n2CC(=O)N2CCCC2)cc1 | 16357* | -3.7 | -1.0 | -0.5 | .
CCNC(=O)[C@@H]1[C@@H](CO)[C@@H]2Cn3c(ccc(-c4ccc(F)cc4)c3=O)[C@H]1N2Cc1ccccc1F | . | . | . | . | 0.9
COc1ccc(C(=O)CSc2nc3ccccc3n2CC(=O)NC(C)(C)C)cc1 | 2924 | -3.3 | 0.7 | 0.7 | 0.1
COc1cccc(CN2[C@@H](CO)[C@H](c3ccccc3)C23CN(C(=O)C2CCCC2)C3)c1 | . | . | . | . | -0.4
C[C@@H]1CN([C@H](C)CO)S(=O)(=O)c2ccc(-c3ccc(C(=O)N(C)C)cc3)cc2O[C@H]1CN(C)Cc1ccccc1C(=O)O | . | . | . | . | 0.8
COC(=O)CN1C(=O)C2(C(C#N)=C(N)Oc3ccccc32)C2=C1CC(C)(C)CC2=O (stereo unspecified) | 22010* | 3.2 | -2.7 | 1.9 | .
CCOc1nc(-c2ccc(OC)cc2)ccc1-c1noc(C)n1 | 21728* | -4.1 | -1.5 | ? | .
O=C(C1CC(c2ccccc2O)=NO1)N1CCC2(CC1)OCCO2 (stereo unspecified) | 20077* | 6.9 | 0.0 | 6.1 | .
C[C@@H]1CN([C@H](C)CO)C(=O)c2cccc(NS(=O)(=O)c3cn(C)cn3)c2O[C@@H]1CN(C)C(=O)NC1CCCCC1 | . | . | . | . | 1.0
CC1(C)Cc2c(sc3ncnc(N)c23)CO1 | 18415* | 6.4 | -8.0 | 4.1 | .
NC(=O)c1c(NC(=O)CCCC(=O)O)sc2c1CCCCCC2 | 2094 | 1.5 | -1.7 | -0.3 | .
Cc1ccccc1OCC(=O)OC(C(=O)c1ccccc1)c1ccccc1 (stereo unspecified) | 2505 | 0.2 | 0.3 | -0.1 | -2.4
O=C(O)CSc1ncnc2sc3c(c12)CCCC3 | 4441 | 0.0 | 0.2 | 0.5 | -0.5
CCc1ccccc1NC(=O)C(CC)Sc1nc2cc3c(cc2c(=O)n1Cc1ccco1)OCO3 (stereo unspecified) | 4412 | -8.1 | -6.3 | -1.1 | .
COc1ccc(CCCc2nnc(SCC(=O)Nc3cc(C)c(C)cc3Br)o2)cc1 | 21054* | -3.9 | -1.2 | -0.8 | .
O=C(NCc1ccccc1)C1(c2ccccc2)CCN(S(=O)(=O)c2ccccc2)CC1 | 16987* | -1.9 | -1.9 | -1.3 | 0.7
CC1(C)Cc2c(sc3nn[nH]c(=O)c23)CO1 | 4780 | -12.8 | -2.3 | -0.5 | .
CC(C)(C)NC(=O)CN(Cc1cccs1)C(=O)CNS(=O)(=O)c1ccc(F)cc1 | 3144 | -4.0 | 0.1 | -0.4 | -0.1
COc1ccccc1CNc1nc2nc(C)c(Cl)c(=O)n2[nH]1 | 21476* | 1.0 | -4.0 | ? | .
CC(C)NC(=O)N(C)C[C@@H]1OCCCC[C@@H](C)Oc2ccc(NS(=O)(=O)c3ccccc3)cc2C(=O)N([C@@H](C)CO)C[C@@H]1C | . | . | . | . | -0.3
COCCC1CCCCN1C(=O)c1cc(COc2ccc(-n3cncn3)cc2)on1 (stereo unspecified) | 35235* | -303.4 | -43.9 | -170.1 | 0.9
Cc1cc(C)c(C(=O)COC(=O)[C@H](C)Nc2ccc(C(F)(F)F)cc2[N+](=O)[O-])c(C)c1 | 21371* | 1.5 | -1.3 | 0.9 | .
COc1cccc(C(=O)Cn2c(N3CCOCC3)nc3c2c(=O)n(C)c(=O)n3C)c1 | 16198* | -0.6 | -2.9 | -0.5 | .
CCOC(=O)c1c(C)c(C(=O)N2CCCCCC2)c(C)n1C | 23943* | -0.5 | 2.0 | -0.2 | .
COc1ccc(NC(=O)Nc2ccc3c(c2)C(=O)N([C@@H](C)CO)C[C@H](C)[C@@H](CN(C)S(=O)(=O)c2ccc(F)cc2)OCCCC[C@H](C)O3)cc1 | . | . | . | . | 0.7
SMILES | Bead autofluor | BoNT-F LC inh | Anthrax LF prot | BoNT A protease | TcdB GH inh
CCCCOc1ccc(C(=O)NCC2(c3ccccc3)CCOCC2)cc1 | 22415* | 1.6 | -0.2 | ? | .
NCCc1nnc(SCC(=O)Nc2cccc(Cl)c2)o1 | 6506 | -7.7 | 0.0 | -2.2 | 1.4
O=C(O)c1ccccc1S(=O)CCO (stereo unspecified) | 22978* | 1.5 | 2.1 | 0.2 | .
CCC(=O)N1C[C@H](C)[C@@H](OC)CN(C)C(=O)c2cc(NC(=O)COC)ccc2OC[C@@H]1C | . | . | . | . | 0.4
CC(=O)c1ccc(NC(=O)c2ccn[nH]2)cc1 | 22226* | -2.7 | 0.3 | -0.9 | .
O=C(COc1ccc(Br)cc1)NCCCN1CCCC1=O | 4020 | -8.8 | -6.8 | 0.0 | -0.7
COc1ccc(N2C(=O)c3ccccc3NC23CCC(C)CC3)cc1 (stereo unspecified) | 22907* | -1.0 | 0.2 | 0.2 | .
Cc1nc2oc3c(=O)[nH]cnc3c2c2c1COC(C)(C)C2 | 4825 | -6.6 | -6.2 | 0.2 | 0.8
O=S(=O)(c1ccccc1)N1CCN(C2CCN(Cc3ccccc3)CC2)CC1 | 4334 | -1.5 | 1.4 | -0.2 | .
Fc1cccc(Cl)c1CNc1ccc(N2CCCC2)cc1 | 2305 | -34.7 | -9.2 | -0.6 | 0.3
C/C=C/c1ccc([C@H]2[C@@H](CO)N(c3ncc(CC)s3)[C@H]2C#N)cc1 | . | . | . | . | -2.1
CN(C)/C=C1\C(=O)N(c2ccc(Oc3ccccc3)cc2)CS1=O (stereo unspecified) | 22670* | 1.0 | -0.8 | 0.8 | .
Cc1ccc(S(=O)(=O)N(C)C[C@H]2OCCCC[C@H](C)Oc3ccc(NS(=O)(=O)c4ccc(Cl)cc4)cc3C(=O)N([C@H](C)CO)C[C@@H]2C)cc1 | . | . | . | . | -1.3
Cc1nnc(SCc2ccc(F)cc2Cl)s1 | 19791* | -2.1 | 0.1 | -0.4 | .
Cc1sc2nc(SCc3ccccc3)n(Cc3ccco3)c(=O)c2c1C | 15662 | -0.7 | -2.6 | 2.6 | .
CCc1ccc(N2CC(C(=O)Nc3ccc(C)c(S(=O)(=O)N4CCOCC4)c3)CC2=O)cc1 (stereo unspecified) | 22656* | -5.5 | -11.1 | -1.2 | .
CCn1ncc(C(=O)Nc2cccc(Cl)c2)c1C | 9792 | -3.5 | -5.2 | 0.6 | 2.0
Cc1ccc(S(=O)(=O)N(C)c2ccc(C(=O)NCCc3ccccc3)cc2)cc1 | 4904 | 8.9 | -0.4 | 2.5 | -0.6
O=C(NCc1ccc(F)cc1)[C@H]1[C@H](CO)[C@H]2Cn3c(cccc3=O)[C@@H]1N2C(=O)Cc1ccccn1 | . | . | . | . | -0.5
COc1ccc(S(=O)(=O)NCCOc2ccccc2)cc1C | 3363 | 6.3 | -9.2 | 0.3 | 1.4
C[C@H]1CCCCO[C@@H](CN(C)C)[C@@H](C)CN([C@@H](C)CO)C(=O)c2cc(NC(=O)CCC(F)(F)F)ccc2O1 | . | . | . | . | 0.2
COc1ccc2c3c(n(C)c2c1)[C@H](CO)N(S(C)(=O)=O)CC31CN(C(=O)C2CCC2)C1 | . | . | . | . | 0.7
O=C(NNC(=O)C1CCCO1)c1ccc(Cl)cc1 (stereo unspecified) | 4010 | 36.9* | 0.2 | 0.8 | .
CCOc1ccc(CCn2c(-c3ccco3)nc3ccccc3c2=O)cc1OCC | 16599* | -5.6 | -1.9 | -0.7 | .
CCc1nnc(NC(=O)c2ccc(COc3ccc(C)cc3)o2)s1 | 23447* | -1.3 | 0.8 | -0.9 | .
Cc1cc(OC(=O)CCCNC(=O)OC(C)(C)C)c2c3c(c(=O)oc2c1)CCC3 | 9254 | -1.2 | -1.8 | -0.4 | .
O=C(NC1CCCC1)N1CC2(C1)[C@@H](c1ccccc1)[C@@H](CO)N2CC1CCOCC1 | . | . | . | . | 0.9
Cc1cc(C)n(-c2nc3ccccc3nc2N2CCCC2)n1 | 19617* | 4.1 | 1.2 | 3.2 | 4.3
CS(=O)(=O)N(CC(=O)NC1CCCCC1)Cc1ccc(Cl)cc1 | 17256* | -5.1 | -3.9 | -2.6 | .
C[C@@H]1CN([C@H](C)CO)S(=O)(=O)c2ccc(C#CC(C)(C)O)cc2O[C@H]1CN(C)C(=O)CC1CC1 | . | . | . | . | 0.4

Screening results from PubChem BioAssay.
